Cy5 interf NS3h: counter-screen for HCV NS3 helicase inhibitors: fluorescence interference; Cy5-dT15 DNA with NS3h; actives lie on both sides; signal over control mean, under 1 quenches; fluorescence interference ratio at 100 µM; actives 6% (n = 16,000); AID 720488;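 active = compound fluorescence over control fluorescence at most 0.8, a quencher, or at least a set upper limit, an enhancer; inactive = ratio between 0.8 and the set upper limit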
HCV NS3h FP: blocks HCV NS3 helicase binding to DNA | NS3h Cy5-dT15 DNA binding, fluorescence polarization | inhibition, % at 100 µM | actives 1.6% (n = 16,000);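 active = inhibition above the average over every tested compound plus 3 SD, cut at about 40% in these data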
HCV NS3h conf: hepatitis C NS3 helicase inhibition, confirmation | shares compounds with HCV NS3h FP | actives 20% (n = 240) | NS3h binding to Cy5-dT15 DNA, fluorescence polarization | inhibition, % at 100 µM;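 active = percent inhibition of 50% or more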
SSB-DNA FP CB: E. coli SSB-DNA binding inhibition, NS3h counter-screen; shares compounds with HCV NS3h FP; E. coli SSB binding Cy5-dT15, fluorescence polarization; inhibition, % at 100 µM; actives 40% (n = 240); AID 720486;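 active = inhibition of at least 50%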;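 also: displacers lower Cy5 polarization so higher inhibition means more SSB displaced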
Target sequence (P0AGE0 whole entry, looked up): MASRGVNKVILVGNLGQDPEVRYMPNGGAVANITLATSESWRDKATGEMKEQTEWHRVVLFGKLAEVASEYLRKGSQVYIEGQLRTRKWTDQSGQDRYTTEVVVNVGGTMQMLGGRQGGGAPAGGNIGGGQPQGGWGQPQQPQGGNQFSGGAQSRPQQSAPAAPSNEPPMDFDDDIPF
Cy5 SSB interf: counter-screen for HCV NS3 helicase inhibitors: fluorescence interference | shares compounds with HCV NS3h FP | Cy5-dT15/E. coli SSB fluorescence interference; actives lie on both sides | fluorescence interference ratio at 100 µM | actives 8% (n = 240) | AID 720487;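 active = fluorescence interference ratio at or above 1.2, signal boosting, or at or below 0.8, signal quenching; inactive = ratio between 0.8 and 1.2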
Cy5 fluor confirm: Cy5 fluorescence interference, confirmation counter-screen; shares compounds with HCV NS3h FP; Cy5-dT15 DNA/NS3h fluorescence interference counterscreen; fluorescence interference ratio at 100 µM, hits read low; actives 44% (n = 240); AID 720489;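 active = fluorescence interference ratio at or below 0.8 quencher or at or above a set limitenhancer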
Each line names hits and unclear results; the compound was inactive in the other large screens (follow-up assays come after a bar, where shown). Most compounds without a hit are left out; they make up all but 6.9% or so of the library.

O=C1/C(=C/c2ccccc2O)N2CCC1CC2	none
O=C1c2ccccc2-c2onc3c(Br)cc(N4CC4)c1c23	Cy5 interf NS3h 0.78
CC1(C)CN1S(=O)(=O)c1ccc(Cl)cc1 (stereo unspecified)	none
O=S(=O)(c1cc(Cl)c(O)c(Cl)c1)c1cc(Cl)c(O)c(Cl)c1	none
CN1CCN(c2ccc([N+](=O)[O-])c(NC3CC3)c2)CC1	none
COc1ccc(CN2CCNCC2)cc1OC	none
O=C1NC(=S)N(c2ccccc2F)C(=O)C1=Cc1ccco1	Cy5 interf NS3h 0.65, HCV NS3h FP 106 | HCV NS3h conf 113 | SSB-DNA FP CB 123 | Cy5 SSB interf 0.77 | Cy5 fluor confirm inactive
CCn1cc(C=C2C(=O)NC(=O)NC2=O)c2ccccc21	Cy5 interf NS3h 0.73
CCCCCC1(C)NCCN2C(=O)CSC21 (stereo unspecified)	none
O=C1CC(=O)N(c2ccc(F)cc2)C(=S)N1	none
O=C1NC(=S)N(c2ccccc2)C(=O)/C1=C/c1ccco1	HCV NS3h FP 94 | HCV NS3h conf 63 | SSB-DNA FP CB 100 | Cy5 SSB interf inactive | Cy5 fluor confirm 0.71
COc1ccc(C2c3c(c4ccccc4oc3=O)Oc3c2c(=O)oc2ccccc32)cc1Cn1nc(C)c([N+](=O)[O-])c1C	none
O=Cc1cn(Cc2ccc(Cl)c(Cl)c2)c2ccccc12	none
COC(=O)N1[C@H](c2ccccc2)[C@@H]1c1ccccc1	Cy5 interf NS3h 0.68
O=c1oc2ccccc2c2c1C(c1ccccc1)c1c(c3ccccc3oc1=O)O2	none
CCNc1cc2oc(=O)cc(C(F)(F)F)c2cc1C	none
Nc1ccc(Oc2ccc(N)c(N)c2)cc1N	Cy5 interf NS3h 0
COc1ccc(-c2ccc(C=C3C(=O)NC(=O)NC3=O)o2)c([N+](=O)[O-])c1	Cy5 interf NS3h 0.44
Cc1cc(-c2ccc(C=C3C(=O)NC(=O)NC3=O)o2)ccc1[N+](=O)[O-]	Cy5 interf NS3h 0.76
Cc1ccc(C=C2C(=O)NC(=O)NC2=O)cc1[N+](=O)[O-]	none
COC(=O)c1cccc(-c2ccc(C=C3C(=O)NC(=S)NC3=O)o2)c1	Cy5 interf NS3h 0.75
COc1ccc(O)c(CN2CCN(Cc3ccc(Br)cc3)CC2)c1	none
O=C1NC(=O)C(=Cc2ccccc2OCCOc2ccc([N+](=O)[O-])cc2)C(=O)N1	none
Cc1ccc(S(=O)(=O)n2cc(C=C3C(=O)NC(=O)NC3=O)c3ccccc32)cc1	Cy5 interf NS3h 0.7
Cc1nc2ccc(I)cc2c(=O)n1-c1ccc([N+](=O)[O-])cc1Cl	none
O=Cc1cn(Cc2ccccc2F)c2ccccc12	none
O=[N+]([O-])c1ccc(N2CCNCC2)cc1NCCOc1ccccc1	Cy5 interf NS3h 0.7
O=C1NC(=O)N(c2ccc(Br)cc2)C(=O)/C1=C/C=C/c1ccccc1	none
O=C(CN1CCCC1=O)NCc1ccccc1	none
CCc1ccc(N2C(=O)NC(=O)/C(=C/C=C/c3ccco3)C2=O)cc1	HCV NS3h FP 42
COc1ccc(O)c(CN2CCN(Cc3ccc(F)cc3)CC2)c1	Cy5 interf NS3h 1.2, HCV NS3h FP 64 | HCV NS3h conf inactive | SSB-DNA FP CB inactive | Cy5 SSB interf inactive | Cy5 fluor confirm inactive
Cc1cccc(N2C(=O)NC(=O)/C(=C/c3ccc(-c4ccc(C(=O)O)c(Cl)c4)o3)C2=O)c1	none
Cc1ccc(C=C2C(=O)NC(=S)N(c3ccccc3F)C2=O)s1	HCV NS3h FP 42
COc1ccccc1OCC(=O)N1CCN(C)CC1	none
O=C1NC(=O)N(c2ccc(Cl)cc2)C(=O)/C1=C/c1ccccc1	none
O=C1NC(=S)N(c2ccc(Br)cc2)C(=O)/C1=C/c1ccc(-c2ccccc2C(=O)O)o1	none
Oc1ccc(Br)cc1CN1CCN(Cc2ccc(F)cc2)CC1	none
CC(C)OC(NC(=O)c1ccco1)C(Cl)(Cl)Cl (stereo unspecified)	none
COc1ccc(C=C2C(=O)NC(=O)NC2=O)cc1OCc1ccc(Cl)cc1Cl	Cy5 interf NS3h 0.61
O=C1NC(=S)NC(=O)C1=Cc1ccc(OCc2ccccc2)c(OCc2ccccc2)c1	none
COc1ccc(C(=O)NC(Cc2cnc[nH]2)C(=O)O)cc1 (stereo unspecified)	none
Cc1cc(C)cc(-n2c(C)cc(C=C3C(=O)NC(=O)NC3=O)c2C)c1	none
